Results published in PubChem BioAssay AID2551 (National Center for Advancing Translational Sciences (NCATS), 2010).
Where “and” joins values, the source holds several entries; their conditions need not be identical. Equal values may be shown once. Among all 310,000 compounds or so, about 17,000 (5.5%) were called active. Where a call stands in place of a potency, no number is given. Inconclusive results (about 11%) are left out. Calls come from the whole dose curve; as a rule, active = well fitted inhibition curve with a large enough effect; inconclusive = small, poorly fitted or top-dose-only effect, or effect the other way; inactive = no such curve, though single readings can be large or run the other way. The sample as a whole holds a higher share of actives than the screen did. The source holds several records for some structures; these can differ, active in one and inactive in another.

Molecular target: Nuclear receptor ROR-gamma (Mus musculus) (UniProt P51450)
Sequence (P51450 whole entry, looked up): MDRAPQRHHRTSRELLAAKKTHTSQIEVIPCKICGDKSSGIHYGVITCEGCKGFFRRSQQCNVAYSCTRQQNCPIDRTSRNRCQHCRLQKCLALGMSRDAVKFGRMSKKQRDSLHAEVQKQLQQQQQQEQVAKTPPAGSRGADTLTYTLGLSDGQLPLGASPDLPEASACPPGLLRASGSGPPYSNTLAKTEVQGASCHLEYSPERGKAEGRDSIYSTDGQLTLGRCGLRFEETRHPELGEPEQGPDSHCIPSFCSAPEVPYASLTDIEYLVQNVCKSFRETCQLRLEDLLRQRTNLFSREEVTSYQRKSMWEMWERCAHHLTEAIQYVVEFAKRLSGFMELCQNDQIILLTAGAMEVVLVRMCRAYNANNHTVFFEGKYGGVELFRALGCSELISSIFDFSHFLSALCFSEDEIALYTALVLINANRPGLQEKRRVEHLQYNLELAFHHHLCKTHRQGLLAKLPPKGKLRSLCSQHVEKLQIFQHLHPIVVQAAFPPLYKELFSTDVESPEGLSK
Test: qHTS for inhibitors of ROR gamma transcriptional activity; note: nearly all actives have a fitted effect of over 60% in size
Conditions: Drosophila S2 Gal4-RORgamma UAS-luciferase reporter, 20 h; series mostly up to 53.6 µM
Procedure, shortened: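 Stable Schneider cell line, Gal4 DNA-binding domain fused to ROR gamma, UAS-luciferase. Cmpd 1 hr RT → CuSO4 700 uM final → 20 hr RT → luciferase reagent 10 min → luminescence.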
Potency is the fitted concentration of half-maximal effect.

| SMILES | Potency | activity change, negative = inhibition |
| --- | --- | --- |
| Cc1ccccc1N/C(SCc1ccc(Cl)cc1)=C(/C#N)C(N)=O | inactive | – |
| COc1ccc(-c2nc(SCC(=O)N3CCCC3)n[nH]2)cc1 | inactive | – |
| C=CCc1ccccc1OCC(O)CN1CCN(CCO)CC1 (stereo not given) | inactive | – |
| CCn1cc(CN2CCN(CC(C)(C)C)C(CCO)C2)c2ccccc21 (stereo not given) | inactive | – |
| Cc1cc(=O)[nH]c(=S)[nH]1 | inactive | – |
| COc1ccc(/C=N/Nc2nc3ccccc3c(=O)[nH]2)cc1 | 11.2 µM (active) | – |
| CCNS(=O)(=O)c1ccc(CCC(=O)N2CCN(c3ccc(OC)cc3)CC2)cc1 | inactive | – |
| Cc1noc(NS(=O)(=O)c2ccc(N/C=C/C(=O)c3ccccc3)cc2)c1C | inactive | – |
| COc1ccc(S(=O)(=O)N(CC(=O)N/N=C/c2ccc(C(=O)O)cc2)Cc2ccccc2)cc1OC | inactive | – |
| CN(C)C(=O)c1ccc(NC(=O)c2ccccc2-c2ccccc2)cc1 | inactive | – |
| COc1ccc(C2=Nc3cc(C)ccc3OC2)cc1 | 10 µM (active) | – |
| CCOc1ccc(N(CC(=O)NCCc2ccc(F)cc2)S(=O)(=O)c2ccccc2)cc1 | inactive | – |
| COc1ccc(NS(=O)(=O)c2ccc(F)cc2F)cn1 | inactive | – |
| O=C(c1ccc(Br)o1)N1CCN(CCOc2ccccc2)CC1 | inactive | – |
| COc1ccc(/C=N/NC(=O)c2ccncc2)cc1CN1CCCc2ccccc21 | 11.2 µM (active) | – |
| Cn1c(CCNS(=O)(=O)c2ccc(F)cc2)nnc1SCc1cccnc1 | inactive | – |
| COc1cccc(NC(=O)N2CCC(NC(=O)C(Cc3cccc(C)c3)NC(C)=O)CC2)c1 (stereo not given) | inactive | – |
| Cc1cccc(OCC(O)Cn2c(N3CCCCC3)nc3c2c(=O)[nH]c(=O)n3C)c1 (stereo not given) | inactive | – |
| COc1cc(/C=N/Nc2nc3ccccc3s2)ccc1O | inactive | – |
| C=CCNC(=O)c1csc(-c2ccccc2)n1 | inactive | – |
| COc1ccc2[nH]c(C(=O)N3CCN(C)CC3)c(C)c2c1 | inactive | – |
| NS(=O)(=O)c1ccc(NC(=S)Nc2ccc(Br)c(Cl)c2)cc1 | inactive | – |
| Cc1ccc2sc(N(CCN(C)C)C(=O)/C=C/c3cccs3)nc2c1C | inactive | – |
| Cc1noc(C)c1C(=O)N1CCOCC1 | inactive | – |
| COc1cc(/C=C/C2=CC(C)(C)NC(=S)N2)cc(OC)c1OC | 3.55 µM (active) | – |
| Cc1ccc(CN(Cc2cccnc2)C(=S)Nc2cccc(Cl)c2C)cc1 | 3.98 µM (active) | – |
| Cc1cccc(C(=O)NNC(=O)c2cccc([N+](=O)[O-])c2)c1 | inactive | – |

| SMILES | Potency | activity change, negative = inhibition |
| --- | --- | --- |
| COC(=O)Nc1nc2ccc(Sc3ccccc3)cc2[nH]1 | inactive and 6.31 µM (active) | – |
| Cc1ccc(N(Cc2cc3ccccc3[nH]c2=O)C(=O)c2cccs2)cc1 | inactive | – |
| O=C(Nc1ccccc1-c1nc2ccccc2[nH]c1=O)c1cccs1 | inactive | – |
| Cc1ccc(Sc2cc(C(=O)c3ccccc3C(=O)O)ccc2[N+](=O)[O-])cc1 | inactive | – |
| O=c1[nH]c(CN2CCOCC2)nc2cc(Cl)ccc12 | inactive | – |
| C/C(=N\NC(=O)c1ccccc1C)c1ccc(N2CCOCC2)cc1 | inactive | – |
| CC1(C)Cc2ccccc2-c2[nH]c(=S)[nH]c(=O)c21 | 17.8 µM (active) | – |
| CCOc1ccccc1NC(=S)N1CCN(c2cccc(C)c2C)CC1 | 6.31 µM (active) | – |
| CCOC(=O)C1(Cc2ccccc2C)CCCN(C(=O)c2ccc(COC)o2)C1 (stereo not given) | inactive | – |
| CCOC(=O)N1CCN(C(c2cccnc2)c2ccc3cccnc3c2O)CC1 (stereo not given) | 4.47 µM (active) | – |
| O=C(Nc1cccc(C(F)(F)F)c1)c1cc(Br)cc(Br)c1O | 5.01 µM (active) | – |
| O=C(NCc1ccccc1)C(c1cccnc1)N(C(=O)c1csnn1)c1ccc(F)cc1 (stereo not given) | inactive | – |
| CCCCC1(C(=O)OCC)NC(c2ccc(O)cc2)C2C(=O)N(c3ccccc3)C(=O)C21 (stereo not given) | inactive | – |
| O=C(/C=C/c1ccc2c(c1)OCO2)NCc1cn2cc(Cl)ccc2n1 | inactive | – |
| COc1ccc(C(=O)NC2CCN(C(=S)Nc3ccccc3)CC2)cc1 | inactive | – |
| COc1cc(C(=O)NCc2nnc(SCC(=O)c3ccc(Cl)cc3)o2)cc(OC)c1OC | inactive | – |
| COc1cc(CC(=O)N2CCC(n3nccc3NC(=O)C3CC3)CC2)cc(OC)c1OC | inactive | – |
| c1ccc(-c2cc(N3CCCCC3)c3ccccc3n2)cc1 | 14.1 µM (active) | – |
| O=C(N=C1SC2CS(=O)(=O)CC2N1c1cc(Cl)ccc1Cl)C1CC1 (stereo not given) | inactive | – |
| O=C(NCc1cc(F)cc(C(F)(F)F)c1)C1CCC(=O)N(C2CCCC2)C1 (stereo not given) | inactive | – |
| COc1cccc(/C=C2\C=C(c3ccc(C)cc3)OC2=O)c1OC(C)=O | inactive | – |
| COc1ccc(/C=N/Nc2cc(N3CCOCC3)nc(C)n2)c(OC)c1 | inactive | – |
| Cc1cc(C(F)(F)F)nc(SCC(=O)Nc2nccs2)n1 | inactive | – |
| COc1ccc(CCNC(=O)c2nnc(CS(=O)(=O)c3ccccc3)o2)cc1OC | inactive | – |
| O=C(NCc1ccncc1)C(=O)NCC1OCCN1S(=O)(=O)c1ccc(Br)cc1 (stereo not given) | inactive | – |
| COc1cc(/C=C2/C(=O)ON=C2C)ccc1OCc1cccc(F)c1 | inactive | – |
| Cc1ccc(OCc2n[nH]c(=S)n2-c2ccccc2)cc1 | 0.708 µM (active) | – |

| SMILES | Potency | activity change, negative = inhibition |
| --- | --- | --- |
| CCCCCNC(=O)Cc1ccc(OC)cc1 | inactive | – |
| CCCCCc1ccc(-c2cn(Cc3ccc4ccccc4c3)nn2)cc1 | inactive | – |
| Cc1nn2c(=O)cc(COC(=O)c3ccc(NC(=O)C(C)(C)C)cc3)nc2s1 | inactive | – |
| COc1ccc(NS(=O)(=O)c2ccc(NC(C)=O)cc2)cc1OC | – | 35.4% [at 0.365 µM] (inactive) |
| Cc1ccc(CNC(=O)c2c(-c3ccccc3)noc2C)cc1 | inactive | – |
| O=C(Cn1c(=O)sc2ccccc21)Nc1nc2c(s1)CCCC2 | inactive | – |
| Cc1c(Cl)cccc1NC(=S)NCc1ccc2c(c1)OCO2 | 7.08 µM (active) | – |
| Cc1ccc(C(C[N+](=O)[O-])c2c(C)cc3ccccn23)cc1 (stereo not given) | 22.4 µM (active) | – |
| CCCC(=O)NC(C)C(c1cccs1)N1CCN(c2ccccc2)CC1 (stereo not given) | inactive | – |
| COCC(=O)N1CCCC(C(=O)c2ccc(C(F)(F)F)cc2)C1 (stereo not given) | inactive | – |
| COc1ccc(NC(=S)N2CCCC(CO)C2)c(OC)c1 (stereo not given) | inactive | – |
| COc1ccc(N2C(=O)CC(SC(C)C)C2=O)cc1 (stereo not given) | inactive | – |
| COc1cc(NC(=S)N2CCCC(C)C2)c(OC)cc1Cl (stereo not given) | 12.6 µM (active) | – |
| O=[N+]([O-])c1cc(Cl)cc(/C=N/NC(=S)Nc2cc(S(=O)(=O)N3CCOCC3)ccc2Cl)c1O | inactive | – |
| CC(C)(C)C1CCC(C(=O)NCC(c2cccs2)N2CCOCC2)CC1 (stereo not given) | inactive | – |
| O=C(NC1CCCC1)c1cc(-c2ccccc2)on1 | inactive | – |
| COc1ccc(-c2csc3nc(-c4ccccc4F)oc(=O)c23)cc1OC | 11.2 µM (active) | – |
| CCCSc1nc2sc3c(c2c(=O)n1-c1ccc(OC)cc1)CCN(C)C3 | inactive | – |
| COc1ccc(-c2nnc3n2CCCCC3)cc1 | inactive | – |
| COc1cc2ccccc2cc1C(=O)Nc1nc(C)c(C(C)=O)s1 | inactive | – |
| CC(NC(=O)c1ccc(Cl)cc1)C(=O)N1CCCCC1 (stereo not given) | inactive | – |
| CCN(CC)S(=O)(=O)c1ccc(N2CCOCC2)c(NC(=O)C2CSC3(C)CCC(=O)N23)c1 (stereo not given) | inactive | – |
| CCOc1ccc(C(C(=O)NCCOC)N(CCOC)C(=O)CCC(=O)Nc2ccccn2)cc1 (stereo not given) | inactive | – |
| Cc1cc(Cl)ccc1OCCCC(=O)NCc1ccccn1 | inactive | – |
| Cc1cc(N/N=C\c2ccc(Br)cc2)nc(-n2nc(C)cc2C)n1 | 0.1 µM (active) | – |
| CCn1c(SCC(=O)NNC(=O)c2ccc(OC)cc2)nnc1C(C)C | inactive | – |
| COc1ccc(-c2c(-c3ccc(OC)cc3O)nc(C)nc2C(F)(F)F)cc1 | inactive | – |

| SMILES | Potency | activity change, negative = inhibition |
| --- | --- | --- |
| COc1cccc(N(CC(=O)NC2CCCC2)C(=O)Cn2nnc(-c3ccc(C)o3)n2)c1 | inactive | – |
| Cc1ccc(-c2cc(C(F)(F)F)n3ncc(C(=O)N4CCCCC4c4cccnc4)c3n2)cc1 (stereo not given) | inactive | – |
| CSc1nc(-c2ccccc2)nc(C(Cl)Cl)n1 | 7.08 µM (active) | – |
| CCOc1ccccc1Oc1cn[nH]c1-c1ccc(OC)cc1O | 8.91 µM (active) | – |
| Cc1cc(N2CCN(C)CC2)nc2ccc(NC(=S)N3CCOCC3)cc12 | inactive | – |
| Cc1cc(N2CCCC2)n2nc(C)c(-c3ccccc3)c2n1 | inactive | – |
| COc1ccc(NC(=S)N2CCC(NC(=O)c3cccc(F)c3)CC2)cc1 | inactive | – |
| COCCN1C(=O)C(=O)/C(=C(/O)c2ccc(S(=O)(=O)N3CCCCC3)cc2)C1c1ccc(OC)c(OC)c1 (stereo not given) | inactive | – |
| O=C(NCCOc1ccccc1)c1ccccc1 | inactive | – |
| CC(C)Oc1ccc(Cc2n[nH]c(=S)n2Cc2ccccc2)cc1Cl | 3.98 µM (active) | – |
| COc1ccc(NC(=O)N2CCCC(C(=O)Nc3ccccc3OC)C2)cc1 (stereo not given) | inactive | – |
| O=C(Nc1nncs1)c1cccc(S(=O)(=O)N2CCCCC2)c1 | inactive | – |
| O=S(=O)(c1ccc(Br)cc1)N1CCC(c2nc3ccccc3[nH]2)CC1 | inactive | – |
| CCC(C)NCC(=O)Nc1ccc([N+](=O)[O-])cc1C(=O)Nc1ccccc1F (stereo not given) | inactive | – |
| N#CC1=C(N)Oc2[nH]c(=S)[nH]c(=O)c2C12C(=O)Nc1ccccc12 (stereo not given) | inactive | – |
| COc1ccc(-c2[nH]ncc2CN(C)Cc2c(C)n[nH]c2C)c(OC)c1 | inactive | – |
| O=C(Cn1ncc2c3ccccc3n(Cc3ccccc3)c2c1=O)NCCCN1CCOCC1 | inactive | – |
| CCOCCCn1c(SCC(=O)Nc2cc(OC)ccc2OC)nc2ccccc2c1=O | inactive | – |
| Cc1cccc(-c2nnc(SCC(=O)O)n2Cc2ccccc2)c1 | inactive | – |
| COc1ccc(C(=O)NNS(=O)(=O)c2ccc(C)cc2)cc1 | inactive | – |
| C=CCCN(Cc1ccccc1)S(=O)(=O)c1ccccc1Br | inactive | – |
| O=S(=O)(NC1CCCCC1N1CCCCC1)c1ccc(Cl)cc1 (stereo not given) | inactive | – |
| COc1ccc(C2=NN(c3ccccc3)C(c3cccs3)C2)cc1 (stereo not given) | inactive | – |
| COc1cccc(CNC(=O)c2cccnc2Sc2ccc(Cl)cc2)c1 | inactive | – |
